We go through 14 compounds from PubChem BioAssay (NCATS).

Assay [1] in a line: Quantitative High-Throughput drug screen in 47 multiple myeloma cell lines against the NCATS MIPE library collection: OCIMY7_PLB cell viability assay (AID 1918987). Also: nearly all actives have a fitted effect of over 65% in size. In outline:
(§1)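 Viability after 48 h drug exposure was measured as ATP-dependent luminescence. Cells, 500 per well, sat at 37 °C under 5% CO2; DMSO wells set 100%, media-only wells 0%.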

Assay [2] can be described thus: Quantitative High-Throughput drug screen in 47 multiple myeloma cell lines against the NCATS MIPE library collection: OCIMY5_PLB cell viability assay (AID 1918988). Also: nearly all actives have a fitted effect of over 65% in size. A digest of the protocol: as §1
Assay [3] in a line: Quantitative High-Throughput drug screen in 47 multiple myeloma cell lines against the NCATS MIPE library collection: OPM1_PLB cell viability assay (AID 1918989). Also: nearly all actives have a fitted effect of over 40% in size. A digest of the protocol:
as §1

Assay [4] in a line: Quantitative High-Throughput drug screen in 47 multiple myeloma cell lines against the NCATS MIPE library collection: SKMM1_PLB cell viability assay (AID 1919863). Also: nearly all actives have a fitted effect of over 35% in size. As to viability: series mostly up to about 46 µM. As to conditions: SKMM1 myeloma viability, CellTiter-Glo ATP, 48 h; viability: active compounds read low. A digest of the protocol:
as §1

Assay [5] can be described thus: Quantitative High-Throughput drug screen in 47 multiple myeloma cell lines against the NCATS MIPE library collection: XG6_PLB cell viability assay (AID 1919865). Also: nearly all actives have a fitted effect of over 40% in size. A digest of the protocol: as §1
The nature of assay [6]: Quantitative High-Throughput drug screen in 47 multiple myeloma cell lines against the NCATS MIPE library collection: XG1_PLB cell viability assay (AID 1919866). Also: nearly all actives have a fitted effect of over 35% in size. A digest of the protocol: as §1
The nature of assay [7]: Quantitative High-Throughput drug screen in 47 multiple myeloma cell lines against the NCATS MIPE library collection: PE2_PLB cell viability assay (AID 1919869). Also: nearly all actives have a fitted effect of over 35% in size. In outline:
as §1

Assay [8] is described as follows: Quantitative High-Throughput drug screen in 47 multiple myeloma cell lines against the NCATS MIPE library collection: PCM6_Riken cell viability assay (AID 1919870). Also: nearly all actives have a fitted effect of over 30% in size. A digest of the protocol:
as §1

Assay [9] in a line: Quantitative High-Throughput drug screen in 47 multiple myeloma cell lines against the NCATS MIPE library collection: RPMI8226_ATCC cell viability assay (AID 1919871). Also: nearly all actives have a fitted effect of over 30% in size. A digest of the protocol:
as §1

The nature of assay [10]: Quantitative High-Throughput drug screen in 47 multiple myeloma cell lines against the NCATS MIPE library collection: OPM2_DSMZ cell viability assay (AID 1919872). Also: nearly all actives have a fitted effect of over 30% in size. A digest of the protocol: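 We plated 500 myeloma cells per well, pinned in MIPE 4.0 compounds, and incubated for 48 hours at 37C. ATP was then quantified with CellTiter-Glo, with DMSO and media-only wells defining 100% and 0%.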

Assay [11] can be described thus: Quantitative High-Throughput drug screen in 47 multiple myeloma cell lines against the NCATS MIPE library collection: KMS11_JCRBsus cell viability assay (AID 1919873). Also: nearly all actives have a fitted effect of over 50% in size. In outline:
as §1

Assay [12] can be described thus: Quantitative High-Throughput drug screen in 47 multiple myeloma cell lines against the NCATS MIPE library collection: KMS28BM_JCRB cell viability assay (AID 1919874). Also: nearly all actives have a fitted effect of over 35% in size. In outline: as §1
A short description of assay [13]: Quantitative High-Throughput drug screen in 47 multiple myeloma cell lines against the NCATS MIPE library collection: U266_ATCC cell viability assay (AID 1919864). Also: nearly all actives have a fitted effect of over 35% in size. In outline:
as §1

A short description of assay [14]: Quantitative High-Throughput drug screen in 47 multiple myeloma cell lines against the NCATS MIPE library collection: VP6_DJ cell viability assay (AID 1919867). Also: nearly all actives have a fitted effect of over 40% in size. In outline: as §1
The nature of assay [15]: Quantitative High-Throughput drug screen in 47 multiple myeloma cell lines against the NCATS MIPE library collection: UTMC2_PLB cell viability assay (AID 1919868). Also: nearly all actives have a fitted effect of over 55% in size. In outline: as §1

Records with an inconclusive call do not appear. Values without a mark were called inactive. Activity calls are given as the source filed them. Calls follow the shape of the dose curve; as a rule, active = well fitted cell-killing curve with a large enough effect; inconclusive = small, poorly fitted or top-dose-only effect, or effect the other way; inactive = no such curve, though single readings can be large or run the other way. Peptide text beside a SMILES is read from it.
Potency is read from the fitted curve at half-maximal effect.

For the compound `O=C(OC1C[C@H]2CC[C@@H](C1)[N+]21CCCC1)C(O)(c1ccccc1)c1ccccc1` (some centres undefined), the Potency entry in [1], in assay [2], in assay [3], in assay [5], in [6] and in [7] was “inactive” each time. In addition, the Potency entry in [8], in [9], in assay [10], in assay [11] and in [12] was “inactive” in each case. The viability (usually a read-out of living cells in per cent, often relative to untreated cells) in [4] is 138%.
As to `O=C1c2c(O)cc(O)cc2OC(c2ccc(O)c(O)c2)C1O` (centres undefined), the Potency in assay [1] is 14.8 µM (active). The Potency result in assay [2], in assay [3], in [13], in assay [6], in [14] and in [8] was “inactive” throughout. The Potency result in assay [9] and in [11] was “inactive” throughout.
In the case of `CS(=O)(=O)OCCCCOS(C)(=O)=O`, the Potency entry in assay [1], in [3], in assay [5], in assay [6], in assay [7] and in assay [10] was “inactive” in each case. The Potency result in [11] and in assay [12] was “inactive” each time. The Potency in [2] is 5.9 µM (active).
As for `CCN(CC)C(=S)SSC(=S)N(CC)CC`, the Potency in assay [1] was 0.001 µM (active); in [2] it was 0.0059 µM (active); in assay [3] it was 0.001 µM (active); in assay [4], 0.0105 µM (active); in assay [13], 0.0059 µM (active); in assay [5], 0.001 µM (active). In addition, the Potency in assay [6] was 0.001 µM (active); in assay [14], 0.001 µM (active); in assay [15], 0.0118 µM (active); in [8], 0.001 µM (active); in [9], 0.0187 µM (active); in assay [10] it was 0.0418 µM (active). In addition, the values for the Potency in [11] and in [12] were 0.003 µM (active) and 0.0019 µM (active), respectively.
For `COC(=O)[C@H](Cc1ccccc1)NC(=O)[C@@H](N)CC(=O)O` (H-Asp-Phe-OMe), the Potency entry in assay [1], in [2], in [3], in [13], in [6] and in assay [7] was “inactive” throughout. Also, the Potency entry in [8] and in [10] was “inactive” each time. Moreover, in assay [5], the Potency is 14.8 µM (active).
As to `Nc1ccc(S(N)(=O)=O)cc1`, the Potency entry in assay [1], in assay [2], in [3], in [13], in [5] and in [6] was “inactive” throughout. Also, the Potency result in assay [7], in assay [9], in [10], in assay [11] and in assay [12] was “inactive” each time. Moreover, in [4], the viability was 120%.
`CCCc1cc(=O)[nH]c(=S)[nH]1`: the Potency entry in assay [1], in assay [2], in [3], in [6], in assay [14] and in [7] was “inactive” each time. Moreover, the Potency entry in [8], in assay [9], in [10] and in assay [11] was “inactive” throughout. The viability in assay [4] was 115%.
On to `CN(C)CCCC1(c2ccc(F)cc2)OCc2cc(C#N)ccc21` (centres undefined), for which the Potency in assay [1] is 11.8 µM (active); in [2] it was 18.7 µM (active); in [13], 23.5 µM (active); in assay [9] it was 18.7 µM (active). The Potency entry in [3], in assay [14], in assay [15], in assay [7], in assay [8] and in assay [10] was “inactive” throughout. The viability in assay [4] was 106%.
In the case of `Cc1cccc(C)c1OCC(=O)N[C@@H](Cc1ccccc1)[C@@H](O)C[C@H](Cc1ccccc1)NC(=O)[C@H](C(C)C)N1CCCNC1=O`, the Potency in assay [1] is 11.8 µM (active); in [3], 18.7 µM (active); in assay [6] it was 20.9 µM (active); in assay [11], 20.9 µM (active). The Potency entry in [2] and in assay [13] was “inactive” each time.
With `Nc1ccn([C@@H]2O[C@H](CO)[C@@H](O)C2O)c(=O)n1` (some centres undefined), the Potency result in [1], in [3], in [13], in [5], in assay [6] and in assay [14] was “inactive” each time. The Potency result in assay [7], in [8], in assay [9], in assay [10] and in assay [12] was “inactive” each time. Moreover, the viability in [4] was 123%. Moreover, the Potency in assay [11] was 14.8 µM (active).
For `CC(C)C[C@H](NC(=O)[C@H](Cc1ccccc1)NC(=O)c1cnccn1)B(O)O`, the Potency is 0.001 µM (active) in assay [1]; 0.0047 µM (active) in assay [2]; 0.0083 µM (active) in [3]; 0.0372 µM (active) in assay [4]; 0.0093 µM (active) in assay [13]; 0.0074 µM (active) in [5]. In addition, the Potency in [6] is 0.0105 µM (active); in assay [14], 0.0074 µM (active); in [8] it was 0.0105 µM (active); in assay [9] it was 0.0187 µM (active); in [10] it was 0.0264 µM (active); in assay [11], 0.0083 µM (active). Further, the Potency in [12] is 0.0132 µM (active).
Turning to `NC(=NCc1ccccc1)NC(=O)c1nc(Cl)c(N)nc1N`, the Potency is 8.33 µM (active) in [1]; 16.6 µM (active) in assay [3]; 1.48 µM (active) in assay [13]; 0.935 µM (active) in assay [5]; 2.64 µM (active) in [6]; 7.43 µM (active) in assay [14]. In addition, the Potency was 9.35 µM (active) in [7] and 4.69 µM (active) in [8]. Further, the Potency result in [2], in [9], in assay [10], in assay [11] and in assay [12] was “inactive” in each case. In addition, the viability in assay [4] was 140%.
Turning to `O=C(c1ccccc1)c1ccc2n1CCC2C(=O)O` (centres undefined), the Potency in assay [1] was 7.43 µM (active); in assay [2] it was 0.743 µM (active); in [3], 20.9 µM (active); in assay [13], 3.72 µM (active); in assay [5], 9.35 µM (active); in [6], 9.35 µM (active). In addition, the Potency was 9.35 µM (active) in assay [14]; 14.8 µM (active) in assay [15]; 9.35 µM (active) in [7]; 10.5 µM (active) in assay [8]; 13.2 µM (active) in assay [11]; 23.5 µM (active) in assay [12]. Further, the viability in assay [4] is 105%. For the same compound, the Potency result in assay [9] and in assay [10] was “inactive” throughout.
In the case of `C[C@@H](N)C1CCC(C(=O)Nc2ccncc2)CC1` (some centres undefined), the Potency was 11.8 µM (active) in assay [1]; 11.8 µM (active) in [2]; 5.9 µM (active) in assay [5]; 9.35 µM (active) in assay [6]; 16.6 µM (active) in assay [7]; 14.8 µM (active) in assay [8]. In addition, in [4], the viability is 141%. Besides, the Potency entry in [9], in assay [10], in assay [11] and in assay [12] was “inactive” throughout.
